# Source: PubChem
# Rows were chosen to be rich in hits. Some 1.3% of all compounds tested hit in one or more screens of this group.
# Fam108B counter: counter-screen for RBBP9 inhibitors: inhibitors of mouse Fam108B | AID 1947 | recombinant Fam108B, FP-Rh probe fluorescence polarization | inhibition, % at 9.51 µM | hit rate 0.33% among 300,000;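 active means inhibition above the screen mean inhibition plus 3 SD, computed separately per campaign, cut at about 18% in these data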;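 further: inhibitors lower polarization as less probe binds the enzyme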
# PME-1 inh: PME-1 (human) inhibition; recombinant PME-1, FP-Rh probe fluorescence polarization; hit rate 0.53% among 320,000; inhibition, % at 5.9 µM; Q9Y570; AID 2130;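 active means inhibition above the campaign mean of all compounds plus 3 SD, cut at about 26% in these data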;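 further: competitive labeling of PME-1 active site by serine hydrolase directed probe; 0% = PME-1 with DMSO and 100% = wells lacking PME-1 enzyme; inhibitors block probe labeling so polarization falls and inhibition rises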
# LYPLA1 inh: blocks human lysophospholipase 1, a PME1 counter-screen; recombinant LYPLA1, FP-Rh probe fluorescence polarization; inhibition, % at 5.9 µM; hit rate 0.16% among 320,000;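 active means inhibition above the mean of all tested compounds plus 3 SD, set per campaign, cut at about 14% in these data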;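 further: inhibitors block serine hydrolase probe labeling of LYPLA1 so polarization falls; 0% = enzyme with DMSO and 100% = wells lacking LYPLA1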
# Target sequence (O75608 whole entry, looked up): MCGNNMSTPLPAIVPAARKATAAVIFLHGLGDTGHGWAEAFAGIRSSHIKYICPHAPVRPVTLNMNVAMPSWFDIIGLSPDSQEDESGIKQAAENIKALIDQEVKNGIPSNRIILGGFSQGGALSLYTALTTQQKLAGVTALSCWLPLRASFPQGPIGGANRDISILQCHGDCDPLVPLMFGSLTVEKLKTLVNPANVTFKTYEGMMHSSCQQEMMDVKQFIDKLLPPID
# LYPLA2 counter: blocks human lysophospholipase 2, a PME1 counter-screen; hit rate 0.38% among 320,000; O95372; inhibition, % at 5.9 µM; recombinant LYPLA2, FP-Rh probe fluorescence polarization;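 active means inhibition above the screen-wide mean plus 3 SD, limit set per campaign, cut at about 26% in these data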;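 further: 0% = LYPLA2 with DMSO and 100% = wells lacking LYPLA2 enzyme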
# Target sequence (O95372 whole entry, looked up): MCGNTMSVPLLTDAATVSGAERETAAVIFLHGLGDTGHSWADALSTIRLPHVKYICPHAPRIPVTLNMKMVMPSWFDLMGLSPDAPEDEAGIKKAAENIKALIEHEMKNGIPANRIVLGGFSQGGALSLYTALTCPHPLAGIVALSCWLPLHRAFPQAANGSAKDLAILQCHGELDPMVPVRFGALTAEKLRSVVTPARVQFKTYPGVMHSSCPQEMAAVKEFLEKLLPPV
# PREPL inh: inhibits the human prolyl oligopeptidase-like enzyme; recombinant PREPL, fluorescence polarization activity-based probe; inhibition, % at 5.96 µM; hit rate 0.68% among 320,000; in the data active means inhibition above about 43%;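 further: 0% = enzyme with DMSO and 100% = wells lacking enzyme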
# * = called active by the depositor; / = no result given.
SMILES,Fam108B counter,PME-1 inh,LYPLA1 inh,LYPLA2 counter,PREPL inh
CCCCC1=CC2=CC(=O)C(C)(OC(=O)c3ccco3)C(=O)C2=CO1 (stereo not drawn),3,3,2,-2,-5
CCOc1ccc(C(c2c(NC(=O)c3ccccc3)sc(C)c2C)N2CCN(CCO)CC2)cc1 (stereo not drawn),9,9,0,11,20
Fc1cc(F)c2nc(Nc3nc4cc5c(cc4s3)OCO5)sc2c1,13,49*,-13,-17,17
Oc1[nH]c2ccccc2c1N=Nc1ncnc2c1oc1ccccc12,4,30*,0,-3,2
CN(C)C(=O)c1ccc(-c2nnc(NCc3ccccc3)c3ccccc23)cc1,-1,37*,4,8,-4
O=C(/C=C/c1cc[n+](CC(=O)c2ccc3cccc4c3c2CC4)cc1)c1ccc2cccc3c2c1CC3,7,-1,78*,83*,-33
O=C(COC(=O)c1ccccc1Br)Nc1cc(S(=O)(=O)N2CCOCC2)ccc1N1CCCC1,4,54*,4,6,18
Cc1c(OC(C)C(=O)NCC(O)c2ccccc2)ccc2c3c(c(=O)oc12)CCC3 (stereo not drawn),-5,2,2,0,-35
Cc1cccc(C(=O)Oc2ccc(/C=N/O)cc2)c1,2,-2,-2,3,11
Cc1cc2c(NC(=O)Nc3ccc(C(C)(C)C)cc3)cccc2nn1,-38,-34,-38,-61,18
COc1cccc(/C=N/Nc2snc(SC)c2C#N)c1,-1,15,4,9,13
CCn1c(/C=C\c2ccccc2C)nc2ccccc2c1=O,-3,1,-3,1,-3
Oc1ccc(-c2cnc(-c3ccc(O)cc3)nc2)cc1,-7,36*,-1,9,5
COCCN=c1scc(-c2cc(OC)c(OC)c(OC)c2)n1/N=C/c1c(C)[nH]c2ccccc12,4,27*,-8,-1,23
C/C=C/c1cc(CN2CCN(c3ccc(OC)cc3)CC2)c(O)c(OC)c1,5,-4,-3,9,8
Cc1ccc(CN2CCSc3sccc3C2=O)cc1,-2,5,-6,2,2
CC(C)CCNC(=O)C1CCN(S(=O)(=O)c2ccc3c(c2)CC(C)N3C(=O)C2CCC2)CC1 (stereo not drawn),6,1,8,4,10
O=C(CNc1cccc2ccccc12)N/N=C/C=C/c1ccco1,2,74*,5,9,12
O=C(COC(=O)c1ccccc1O)NCCc1c[nH]c2ccccc12,/,/,/,/,26
O=C(Nc1ccc(N2CCN(C(=O)c3ccco3)CC2)cc1)c1cccnc1Cl,-2,0,-1,16,-2
CCOc1ccc(C(=O)NC(C)CCc2ccccc2)cc1 (stereo not drawn),-1,39*,-3,-5,21
CC(C)(C)OC(=O)NCCCCC1=CC2=CC(=O)C(C)(OC(=O)c3cnc4ccccc4n3)C(=O)C2=CO1 (stereo not drawn),12,18,17*,20,11
Cc1cc(C(=O)C[N+]2(C)CCOCC2)c(C)n1-c1ccc(Br)cc1,2,8,2,1,2
COc1ccc(CCNS(=O)(=O)c2ccc(-c3ccc(=O)[nH]n3)o2)cc1OC,5,2,-2,6,-2
COc1ccc(CNC(=O)COC(=O)C(CCSC)NC(=O)c2ccco2)cc1OC (stereo not drawn),/,1,2,5,8
SMILES,Fam108B counter,PME-1 inh,LYPLA1 inh,LYPLA2 counter,PREPL inh
COc1ccc(NC(=O)c2cc3n(n2)C(C(F)(F)F)CC(c2ccc4c(c2)OCO4)N3)cc1OC (stereo not drawn),0,6,1,18,46*
COc1cc(C(=O)Nc2c(C(=O)O)[nH]c3ccc(Br)cc23)cc(OC)c1OC,9,31*,12,0,18
CCOC(=O)c1ccc(NC(=O)Nc2ccc3c4c(cccc24)C(=O)N3CC)cc1,-4,28*,-6,-7,7
CCc1nnc(NC(=O)c2sc3nc4cc(C)ccc4cc3c2N)s1,9,32*,1,-6,0
Cc1ccc(OCc2cn3cccnc3n2)cc1,5,4,1,2,14
COc1ccc(CCNC(=O)c2cccc(C(=O)NCCc3ccc(OC)cc3)n2)cc1,-5,-8,-6,-3,14
COc1ccc(Nc2nc(NN)nc(C)c2[N+](=O)[O-])cc1,9,29*,-5,6,23
CC(=O)Nc1cccc(-n2nnc(SCC(=O)Nc3ccccc3)n2)c1,2,-4,1,5,11
CCn1c(/C=C/c2c[nH]c3ccccc23)nc2ccccc2c1=O,3,44*,-3,-4,17
O=[N+]([O-])c1ccccc1N/N=C/c1c[nH]c2ccccc12,6,50*,-3,5,36
COc1ccc(C2CC(c3ccccc3)Nc3nc(N)nn32)cc1 (stereo not drawn),-1,-2,-2,3,34
Cc1cccc(C)c1NC(=O)COC(=O)c1c2c(nc3ccccc13)/C(=C\c1ccc3c(c1)OCO3)CCC2,-16,-13,-11,-14,71*
O=C(c1ccc(S(=O)(=O)N2CCCC2)cc1)N1CCCCCC1,2,7,-1,3,7
CCCn1c(N)c(C(=O)CN(C)CC(=O)Nc2ccccc2CC)c(=O)[nH]c1=O,/,33*,5,2,5
Cc1ccc(C(=O)N2CCN(CCNC(=O)C(=O)NCc3ccc(Cl)cc3)CC2)cc1,4,1,-2,2,13
N#Cc1c(N)sc(=S)c2c1CCN(Cc1ccccc1)C2,27*,32*,18*,27*,74*
CSc1nc(C)cc(SCC(=O)N/N=C/c2ccccc2)n1,-3,-4,1,18,11
CCOc1ccc(NC(=O)Nc2ccc3c(c2)N(C)C(=O)CS3)cc1,-1,33*,-5,-4,3
CCOc1cc(C2NN=C(c3ccc(C)cc3)S2)ccc1O (stereo not drawn),25*,8,-2,6,14
CCOc1ncccc1C(=O)N1CCN(c2cc(Cl)ccc2C)CC1,2,-1,-1,28*,19
Nc1ccc(C(=O)N2CCN(S(=O)(=O)c3ccc(Cl)s3)CC2)cc1[N+](=O)[O-],-4,-1,-2,5,13
CC1Oc2ccccc2C=C1/C=N/Nc1ccc(C(=O)O)cc1 (stereo not drawn),0,34*,7,3,5
Cc1ccc(-n2c(C)cc(=O)cc2C)c(C)c1,-3,1,6,7,37
